From PubChem BioAssay (NCATS)
Results filed as inconclusive are left out. Calls of active or inactive are those of the source. The call rests on the fitted dose curve; in most records, active means well fitted inhibition curve with a large enough effect; inconclusive means small, poorly fitted or top-dose-only effect; inactive means flat fitted curve, though single readings scatter.

Key:
Test in all cases: qHTS profiling for inhibitors of Plasmodium falciparum proliferation (AID 504749); further: nearly all actives have a fitted effect of over 60% in size
Conditions in all cases: P. falciparum in erythrocytes, SYBR Green DNA, 72 h; series mostly up to 28.7 µM
[1] = tested on: AA1029
Outline: (§1)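 SYBR Green fluorescence of parasite DNA, read after lysis and overnight dark incubation, measured growth over 72 h in erythrocyte culture at 0.3% parasitemia and 2.5% hematocrit. Data normalised to DMSO and 0.29 uM artemisinin, with plate-drift correction.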

[2] = tested on: AS120
Outline: as §1

[3] = tested on: ATS189
Outline: as §1

[4] = tested on: ATS95
Outline: as §1

[5] = tested on: C2A
Outline: as §1

[6] = tested on: CP185
Outline: as §1

[7] = tested on: CP191
Outline: as §1

[8] = tested on: CP192
Outline: as §1

[9] = tested on: CP194
Outline: as §1

[10] = tested on: CP201
Outline: as §1

[11] = tested on: CP203
Outline: as §1

[12] = tested on: CP211
Outline: as §1

[13] = tested on: CP215
Outline: as §1

[14] = tested on: CP217
Outline: as §1

[15] = tested on: CP237
Outline: as §1

[16] = tested on: CP238
Outline: as §1

[17] = tested on: CP247
Outline: as §1

[18] = tested on: CP250
Outline: as §1

[19] = tested on: CP252
Outline: as §1

[20] = tested on: CP256
Outline: as §1

Measured: Potency
Potency means the concentration at half of the fitted maximal effect.

CN(Cc1ccccc1)Cc1ccccc1
inactive: all assays above

CN[C@@H]1[C@H](O[C@H]2[C@H](O[C@H]3[C@H](O)[C@@H](O)[C@H](N=C(N)N)[C@@H](O)[C@@H]3N=C(N)N)O[C@@H](C)[C@]2(O)C=O)O[C@@H](CO)[C@H](O)[C@H]1O
inactive: all assays above

CCc1ncnc2cc(OC)c(OC)cc12
inactive: all assays above

CNC(=O)OCc1cccc(COC(=O)NC)n1
inactive: all assays above

Cc1ccccn1
inactive: all assays above

CC(=O)Nc1ccc(OC(C)=O)cc1
inactive: all assays above

CC(C)(C)CC(C)(C)c1ccc(OCCO)cc1
not listed: [20]
inactive: all other assays above

c1ccc2ccccc2c1
inactive: all assays above

C[C@]12CC[C@@H]3c4ccc(OC(=O)c5ccccc5)cc4CC[C@H]3[C@@H]1CC[C@@H]2O
active: [15] 4.47 µM
inactive: all other assays above

FC(F)(F)C(F)(F)C(F)(F)C(F)(F)C(F)(F)F
inactive: all assays above

O=[N+]([O-])c1c(Cl)cccc1-c1c[nH]cc1Cl
inactive: all assays above

C=CCOc1ccc(CC(=O)O)cc1Cl
inactive: all assays above

CCC(C(=O)NC(N)=O)c1ccccc1 (centres undefined)
inactive: all assays above

CC(C)(COP(=O)(O)OP(=O)(O)OC[C@H]1O[C@@H](n2cnc3c(N)ncnc32)[C@H](O)[C@@H]1OP(=O)(O)O)C(O)C(=O)NCCC(=O)NCCS (some centres undefined)
inactive: all assays above

COC(=O)c1ccccc1O
inactive: all assays above

C=CCN1CCCC1CNC(=O)c1cc(S(N)(=O)=O)cc(OC)c1OC (centres undefined)
inactive: all assays above

O=P(O)(O)OP(=O)(O)OP(=O)(O)O
inactive: all assays above

O=C(O)c1cc(N=Nc2ccc(O)c(C(=O)O)c2)ccc1O
inactive: all assays above

O=C(NNCS(=O)(=O)O)c1ccncc1
inactive: all assays above

O=C(NNCNNC(=O)c1ccncc1)c1ccncc1
inactive: all assays above

O=C(O)Cc1cc(I)c(Oc2ccc(O)c(I)c2)c(I)c1
inactive: all assays above

Cc1ccc(C(C)(C)c2ccc(C)cc2)cc1
inactive: all assays above

COC1=C(OC)C(=O)C(C/C=C(\C)CC/C=C(\C)CC/C=C(\C)CC/C=C(\C)CC/C=C(\C)CC/C=C(\C)CC/C=C(\C)CC/C=C(\C)CC/C=C(\C)CCC=C(C)C)=C(C)C1=O
inactive: all assays above

NCCO/C=C/[C@H](N)C(=O)O
inactive: all assays above

OC/C=C/c1ccccc1
inactive: all assays above

CC(O)CN(C)C (centres undefined)
inactive: all assays above

OC1OC[C@@H](O)[C@H](O)[C@@H]1O (some centres undefined)
inactive: all assays above

CCCCC(CC)CCC(CC(C)C)OS(=O)(=O)O (centres undefined)
inactive: all assays above
